20 molecules from PubChem BioAssay (NCI) can be followed below.

Molecules are shown by their SMILES. This is part of a sample that, as a whole, favours compounds with a hit. Of some 79,000 tested, about 15% had one in any assay. Unmarked numbers belong to inactive results. Activity calls are given as the source filed them. No stated cut-off is given here; in the data, active means growth inhibition above about 70%; inactive means the rest.

The nature of assay [1]: NCI Yeast Anticancer Drug Screen. Data for the rad50 strain (AID 155).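 Further: 0% = growth of vehicle-only cultures of the same strain.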 The settings on record: S. cerevisiae rad50 strain growth inhibition; at 50.0 µM; active compounds read high. In a few lines:
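A DNA repair-deficient yeast mutant serves as the test organism; compound-induced growth inhibition is calculated against vehicle-treated cells.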

Assay [2] can be described thus: NCI Yeast Anticancer Drug Screen. Data for the mec2-1 strain (AID 157). The settings on record: S. cerevisiae mec2-1 strain, at 50.0 µM, active compounds read high. In a few lines:
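Each compound was tested on mec2-1 yeast, a strain altered in DNA damage repair or cell cycle control. Growth inhibition is reported relative to vehicle.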

Assay [3] in a line: NCI Yeast Anticancer Drug Screen. Data for the sgs1 mgt1 strain (AID 161).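 Further: 0% = growth of cultures given vehicle only.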 The settings on record: S. cerevisiae sgs1 mgt1 strain, at 50.0 µM, active compounds read high. In a few lines:
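Genetically altered yeast, compound exposure, growth inhibition relative to vehicle.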

Assay [4] can be described thus: NCI Yeast Anticancer Drug Screen. Data for the cln2 rad14 strain (AID 165).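 Further: 0% = growth equal to vehicle treated cultures.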 The settings on record: S. cerevisiae cln2 rad14 strain, at 50.0 µM, active compounds read high. In a few lines:
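Test compounds were added to cln2 rad14 yeast cultures; inhibition of growth was then determined by comparison with vehicle treatment.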

Assay [5] can be described thus: NCI Yeast Anticancer Drug Screen. Data for the bub3 strain (AID 167). The settings on record: S. cerevisiae bub3 mutant strain, at 50.0 µM, active compounds read high. In a few lines:
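Inhibition values come from growth of compound-treated mutant yeast normalised to vehicle-treated controls.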

Assay [6] in a line: NCI Yeast Anticancer Drug Screen. Data for the mlh1 rad18 strain (AID 175). The settings on record: S. cerevisiae mlh1 rad18 strain growth inhibition; at 50.0 µM; active compounds read high. In a few lines: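 Inhibition values reflect reduced growth of mutant yeast versus vehicle-treated controls following compound exposure; the mutations affect DNA damage repair.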

As for `CC(C)[C@@]12O[C@@H]1CC13OC1[C@@H](O)CC[C@@]32O` (stereo not given in full), the growth inhibition in assay [1] is -16.6%; in assay [2], -1.05%; in assay [3], -2.8%; in assay [4], -27.9%; in assay [5], -6.25%; in assay [6], -20.8%.
Take `ONc1ncnc2[nH]cc(Br)c12`: the growth inhibition in assay [1] was 4%; in assay [2], -6.8%; in assay [3], -5.65%; in assay [4] it was 2.6%; in assay [5] it was -4.5%; in assay [6], 9.7%.
Take `CC12CC3OC3CC1CCC1C2CCC2(C)C1CCC21OCCO1` (stereo not given): the growth inhibition in assay [1] is 16%; in assay [2], -32.7%; in assay [3] it was 3.6%; in assay [4], 3.15%; in assay [5], 23.1%; in assay [6] it was 22.6%.
`Cc1ccccc1N=Cc1ccccc1O.[Co]`: the growth inhibition in assay [1] is 12.2%; in assay [2] it was 11.2%; in assay [3], 27.4%; in assay [4] it was -17.4%; in assay [5], 0.3%; in assay [6], 32%.
On to `CCCCCC(=O)Nc1cc(N)cc(C(=O)O)c1`, for which the growth inhibition is 4.25% in assay [1]; 9.25% in assay [2]; 9.5% in assay [3]; -9.6% in assay [4]; 0.1% in assay [5]; -14.3% in assay [6].
Turning to `Cc1cc(S(N)(=O)=O)c2ncccc2c1`, the growth inhibition in assay [1] is 1.8%; in assay [2], -3.5%; in assay [3] it was 2.35%; in assay [4] it was -33.1%; in assay [5], -8.4%; in assay [6] it was -3.2%.
For `c1ccc(-c2nnc3nn4c(-c5ccccc5)cnnc4c3c2-c2ccccc2)cc1`, the growth inhibition in assay [1] is -0.05%; in assay [2] it was -10.3%; in assay [3] it was -14.8%; in assay [4], 1.4%; in assay [5] it was -6.05%; in assay [6], 1.5%.
`CC(CCC(=O)O)[C@H]1CCC2[C@@H]3CC[C@@H]4CC(O)CC[C@]4(C)C3CC[C@@]21C` (stereo not given in full): the growth inhibition was -31.1% in assay [1]; -18.1% in assay [2]; -13.8% in assay [3]; -0.1% in assay [4]; -16.1% in assay [5]; -26.7% in assay [6].
In the case of `COc1cc(C(=O)O)cc(OC)c1OC(C)=O`, the growth inhibition is 6.65% in assay [1]; -7% in assay [2]; 3.8% in assay [3]; 9% in assay [4]; -34.7% in assay [5]; -8.65% in assay [6].
On to `O=C(O)CC(Sc1ccccc1)c1ccccc1` (stereo not given), for which the growth inhibition is 12.9% in assay [1]; -9.2% in assay [2]; -2.8% in assay [3]; 32% in assay [4]; 45.7% in assay [5]; 7.7% in assay [6].
For the molecule `O=[N+]([O-])c1ccc2c3c(ccc([N+](=O)[O-])c13)CC2`, the growth inhibition is -9.35% in assay [1]; -13.3% in assay [2]; -6.75% in assay [3]; -29.2% in assay [4]; -18.4% in assay [5]; -18.3% in assay [6].
On to `CCOC(=O)/C=C(/C)c1ccccc1`, for which the growth inhibition is 12.2% in assay [1]; 18.2% in assay [2]; 6.9% in assay [3]; 0.7% in assay [4]; -2.7% in assay [5]; 3.1% in assay [6].
On to `COC(=O)C(C(=O)C(=O)Nc1ccc(C)cc1)c1nc2ccc([N+](=O)[O-])cc2[nH]c1=O` (stereo not given), for which the growth inhibition was 16.9% in assay [1]; 15.2% in assay [2]; 0.8% in assay [3]; -3.95% in assay [4]; 22.2% in assay [5]; 4.6% in assay [6].
Take `Nc1c(-c2ncc[nH]2)ncn1CC(O)C(O)C(O)CO` (stereo not given): the growth inhibition in assay [1] was 7.5%; in assay [2] it was 19.6%; in assay [3], 12.3%; in assay [4], 22.9%; in assay [5], 3.2%; in assay [6], 17.9%.
`CCO/C(C)=C(/C(C)=O)C(=O)NC1CCCCC1`: the growth inhibition in assay [1] was -1.65%; in assay [2], 15.5%; in assay [3] it was -0.1%; in assay [4], 9.75%; in assay [5] it was -3.25%; in assay [6], -11.2%.
Turning to `C=CCN(CC=C)c1nc(N)c2ccc(Cl)cc2n1`, the growth inhibition in assay [1] is -8%; in assay [2] it was -8%; in assay [3], -6.65%; in assay [4], -52.4%; in assay [5], -10.8%; in assay [6], -6.45%.
On to `O=C1c2cccc3cc([N+](=O)[O-])cc(c23)C(=O)N1CCNCCNCCNCCN1C(=O)c2cccc3cc([N+](=O)[O-])cc(c23)C1=O`, for which the growth inhibition in assay [1] was 86% (active); in assay [2], 89% (active); in assay [3] it was 89.3% (active); in assay [4], 90.2% (active); in assay [5] it was 89.2% (active); in assay [6] it was 90.9% (active).
With `CSc1nc2c(nc(N)n2C2OCC(O)C(O)C2O)c(=O)[nH]1` (stereo not given), the growth inhibition was -19.2% in assay [1]; -5.2% in assay [2]; -12.5% in assay [3]; -15% in assay [4]; -5.65% in assay [5]; -29.2% in assay [6].
Regarding `O=C1C=CC(=O)c2c1c1c(c3c2C2c4ccccc4C3c3ccccc32)C2c3ccccc3C1c1ccccc12`, the growth inhibition in assay [1] was -13.5%; in assay [2] it was -16.1%; in assay [3], 19.9%; in assay [4], -8.25%; in assay [5], -5.75%; in assay [6] it was 12.7%.
Take `CC1=CCC(=O)[C@]2(C)C(CC(=O)O)[C@]3(C)C4=C(C)C(c5ccoc5)C[C@@H]4O[C@@H]3[C@H](O)[C@@H]12` (stereo not given in full): the growth inhibition was 26.5% in assay [1]; -9.6% in assay [2]; 9.65% in assay [3]; 41% in assay [4]; -1.2% in assay [5]; -67.8% in assay [6].
